Hit rate of the full screen: of about 31,000 sequences, about 1,400 (4.5%) were called active.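 How the source made its calls: active means median seed-adjusted z-score above 1 or below -1; inactive means the rest.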 The entries come from a sample that favours actives as a whole.
test: Novel Modifiers of Survival Motor Neuron (SMN) Protein: Gene Identification via Genome-wide siRNA Screen; conditions: HEK293T SMN2-luciferase reporter, siRNA knockdown, 72 h; actives lie on both sides;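 further: luminescence tracks full-length SMN protein made from the SMN2 reporter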
Procedure, shortened: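 HEK293T cells stably carrying an SMN2 promoter/splicing cassette–luciferase reporter were reverse-transfected with 1 pmol siRNA per well (druggable-genome library, 3 siRNAs per gene) and grown 72 h at 37 °C. Luminescence, normalized to negative-control siRNA and log10-transformed, was scored as MAD.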

| Sequence | median seed-adjusted z-score |
| --- | --- |
| CAUCCCAGAUCAAACUGUATT against TFAP2A | -0.384 (inactive) |
| AGUUCUUCCUAAUCCGAGATT against DOLPP1 | 0.00977 (inactive) |
| CCUCCUUGUUAGUGUCUUUTT against CLEC11A | -1.1 (active) |
| GAGAGAAUCAUUACGAAAATT against MTMR2 | 0.495 (inactive) |
| GCUCAUCCACUAUAACCAUTT against CA10 | 0.255 (inactive) |
| CAUCACCUAUUGGAUCCAATT against MMP9 | -1.15 (active) |
| CGAUUAUUGUGAGCCUAAUTT against JAG1 | -0.32 (inactive) |
| GGAGGUACGUGGAAAAGCATT against ORC3L | -0.254 (inactive) |
| CCAGGGAUAUGAUUGACAATT against SERPINE2 | 0.0144 (inactive) |
| CCAGCAAUGAGAAAAAUCUTT against HOXA2 | 0.335 (inactive) |
| GGAAAGAGAACGAAUCGAATT against PPM1D | -0.66 (inactive) |
| GGUUGAAGCUUAUUGCAGATT against HARS2 | 0 (inactive) |
| CCACCAUAGGAUAUGGUUATT against KCNJ16 | -0.705 (inactive) |
| GGUAAAGUUUUACAGCAUUTT against MTCH2 | -0.168 (inactive) |
| GCAAGGACCCAACAACCAATT against TTC9 | -0.173 (inactive) |
| GCGUGGACCCAAAUCAAUATT against KARS | -0.152 (inactive) |
| AGAAUACGAUGACCACCAATT against RING1 | 0.685 (inactive) |
| CUAUCAUAGUGACAAGCGATT against GJA5 | 0.707 (inactive) |
| GCAAAUUGAUGAACCGGUUTT against CEP135 | -0.2 (inactive) |
| CUCUGGUAGAAUCCAAUUATT against GIN1 | -0.0585 (inactive) |
| CGGAUAUUCCUGAACGCAATT against MARK3 | 0.271 (inactive) |
| CAAGGUUGAUGGGCGUGUATT against HNRNPA3 | 0.915 (inactive) |
| GCAAGGAUCAGUUUCCGGATT against RHOC | -0.579 (inactive) |

| Sequence | median seed-adjusted z-score |
| --- | --- |
| GGAAGACUAGGAAUCGGAATT against NYX | 0.0685 (inactive) |
| CAUGAACCCAGUGAAGAUATT against IRF6 | -1.79 (active) |
| AGGAUAUUGUGAUUCAGCATT against POLR2G | -4.19 (active) |
| GGAUGGCAGGGAUUCCGAATT against ZNF213 | 1.37 (active) |
| CCCUGUACGUGUACAUCAUTT against MPG | -0.0888 (inactive) |
| GAAUCACUCUUUGACAACATT against SLC2A13 | -0.0451 (inactive) |
| CCAUGCUGGAGAUCAAGAATT against PRKAG3 | -1.03 (active) |
| CACGAAAACUUACCCAGAATT against DGUOK | 0.0168 (inactive) |
| GCUUAUACAUUCCGAUGAATT against PTPRZ1 | 1.73 (active) |
| GCACGUUUGAGUACGAAUATT against SFPQ | -1.15 (active) |
| CGCACAGUGCCUAACCCUATT against RAB26 | 0.171 (inactive) |
| GGCUAUAAUAGACACGAGATT against CDH6 | 0 (inactive) |
| GCAGAGAAAAUAUAACUGATT against NPHP1 | -0.0667 (inactive) |
| AGCUUGAAAUCUCAUGGAATT against SPINK5L2 | 0.482 (inactive) |
| GAGAUAUACGAGGAGAUUATT against TIGD1 | 0.224 (inactive) |
| CGAAUGUCACCAUAUAUAATT against IL1RL1 | -0.286 (inactive) |
| CUUUUGAACAGAUCGAUGATT against EXO1 | 0.547 (inactive) |
| CGAAAGGAGUCUUCACCAATT against PRDX6 | -0.0302 (inactive) |
| GAACUUGACCAUUAUAUCATT against PHKA2 | 0.304 (inactive) |
| CAAGCUCCAUUUUGAAUCATT against SRR | -0.256 (inactive) |
| CCAUCUGCUUUCCCGAGUATT against GNAZ | -0.604 (inactive) |
| AGCUAGGCCUGGAUAUCGATT against KRT83 | 1.15 (active) |
| UCAUCGAACUGAAUACCAATT against STARD3 | -0.314 (inactive) |

| Sequence | median seed-adjusted z-score |
| --- | --- |
| GCCUUUAUGUGGACAUUAATT against SLCO2B1 | 0.289 (inactive) |
| GGACAUUGGACUAACCCAATT against EFHB | 0.675 (inactive) |
| ACAGAUCCAUUUUUAGGGATT against PKIG | 0.0916 (inactive) |
| CCCAGUUCCUGCUAUCUCATT against POU2F3 | -1.53 (active) |
| CCAGCAAACUCAACCAACATT against KCNJ6 | -1.6 (active) |
| CGACGGCACCUGCAAUUUUTT against IMPA2 | 0.0513 (inactive) |
| GCUAUUUGGUUAUCCUUAUTT against ATP6V0A1 | 0.103 (inactive) |
| GGAGGACAAUCAGCAAGGATT against SPOCK2 | 0.967 (inactive) |
| CGCCUUGAAUGGGAGCAAATT against C2 | -0.0549 (inactive) |
| GGCUAUGACGGGAAGGAGATT against PTPN7 | -0.189 (inactive) |
| GAUGCUACUUUAGAAUUAATT against GNPDA2 | -0.422 (inactive) |
| GCACCUCUACAGGAACUUUTT against TSC2 | 1.11 (active) |
| GGGAAGAUCCUGUACAUCUTT against PER2 | -0.113 (inactive) |
| CCGCCCAAGUAGUAAAGAATT against ADCY3 | -0.294 (inactive) |
| CCUCAGAGCUCAAUCAUCUTT against CD5 | 0.0416 (inactive) |
| CCGUGGUUACAGAAACGUATT against ABHD3 | -0.126 (inactive) |
| CCAAGAUGCGAUCCUCCAATT against HOXA4 | 0.194 (inactive) |
| CGCAAAAGGCUACCACGAATT against CD300LF | -0.264 (inactive) |
| ACAUGCAGCUGGUAAGGAUTT against MFSD4 | -1.89 (active) |
| CCGUAUUUCUAGUUCCCUUTT against ZNF442 | 1.06 (active) |
| GCAGAAGGCUCAGUAGCUATT against NAT5 | -0.0124 (inactive) |
| AGGCCUAUAUUGAAGGAGATT against DGKG | 0.227 (inactive) |
| GAGUUACAGCUGAUCAAAATT against VPS26A | -1.55 (active) |

Reference: PubChem BioAssay AID1347426 (Functional Genomics Laboratory (NCATS/FGL), 2020)
